# Where “and” joins values, the source holds several entries; their conditions need not be identical. Identical values can stand only once. Compounds without any hit were thinned out: in the full panel of roughly 79,000, 15% have a hit. Some structures have more than one record in an assay (separate samples or runs), and their calls can disagree. Calls of active or inactive are those of the source. Cut-off read from the data, not from the text of the source: active = growth inhibition above about 70%; inactive = the rest.
# How the values were obtained:
# [1] = NCI Yeast Anticancer Drug Screen. Data for the wt1 strain (AID 149);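 note: 0% = growth of vehicle-treated wt1 cultures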; settings: S. cerevisiae wt1 strain (SPY 50644) growth inhibition, stronger effect = higher value
# Procedure, shortened: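 wt1 yeast, compound-treated; % growth inhibition vs vehicle control.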
# [2] = NCI Yeast Anticancer Drug Screen. Data for the mgt1 strain (AID 153); settings: S. cerevisiae mgt1 mutant growth inhibition, stronger effect = higher value
# Procedure, shortened: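 mgt1 yeast grown with test compound; read-out is growth inhibition versus vehicle-treated cultures.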
# [3] = NCI Yeast Anticancer Drug Screen. Data for the rad50 strain (AID 155);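 note: 0% = growth of vehicle-only cultures of the same strain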; settings: S. cerevisiae rad50 strain growth inhibition, stronger effect = higher value
# Procedure, shortened: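 Genetically altered yeast (DNA repair pathway); compound treatment; growth inhibition vs vehicle ctrl.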
# [4] = NCI Yeast Anticancer Drug Screen. Data for the mec2-1 strain (AID 157); settings: S. cerevisiae mec2-1 strain, stronger effect = higher value
# Procedure, shortened: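 Yeast mec2-1 mutant treated with compound. Readout: growth inhibition vs vehicle controls.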
# [5] = NCI Yeast Anticancer Drug Screen. Data for the sgs1 mgt1 strain (AID 161);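 note: 0% = growth of cultures given vehicle only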; settings: S. cerevisiae sgs1 mgt1 strain, stronger effect = higher value
# Procedure, shortened: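 Inhibition of yeast growth, normalised to vehicle-treated controls, is reported for a strain bearing genetic alterations in DNA damage repair.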
# [6] = NCI Yeast Anticancer Drug Screen. Data for the CLN2oe strain (AID 163);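 note: 0% = growth of vehicle-only control cultures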; settings: S. cerevisiae CLN2oe strain, stronger effect = higher value
# Procedure, shortened: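 Read-out: yeast growth inhibition, expressed relative to vehicle-only controls. The strain bears an engineered cell-cycle alteration.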
# [7] = NCI Yeast Anticancer Drug Screen. Data for the cln2 rad14 strain (AID 165);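 note: 0% = growth equal to vehicle treated cultures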; settings: S. cerevisiae cln2 rad14 strain, stronger effect = higher value
# Procedure, shortened: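 cln2 rad14 yeast strain; compound exposure; growth inhibition read vs vehicle controls.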
# [8] = NCI Yeast Anticancer Drug Screen. Data for the bub3 strain (AID 167); settings: S. cerevisiae bub3 mutant strain, stronger effect = higher value
# Procedure, shortened: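 Yeast carrying a defined mutation is treated with each compound, and growth is compared with that of vehicle-exposed cells to give inhibition.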
# [9] = NCI Yeast Anticancer Drug Screen. Data for the wt2 strain (AID 169);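 note: 0% = growth of vehicle-treated yeast cultures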; settings: S. cerevisiae wt2 strain growth inhibition, stronger effect = higher value
# Procedure, shortened: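 Read-out: growth inhibition versus vehicle-treated control cultures after compound exposure of the yeast strain.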
# [10] = NCI Yeast Anticancer Drug Screen. Data for the mlh1 strain (AID 171);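 note: 0% = growth of vehicle-treated control cultures of the same strain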; settings: S. cerevisiae mlh1 strain growth inhibition, stronger effect = higher value
# Procedure, shortened: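 Read-out: growth inhibition versus vehicle controls. Strain: engineered yeast with a defined DNA repair or cell cycle defect, compound-treated.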
# [11] = NCI Yeast Anticancer Drug Screen. Data for the sgs1 strain (AID 173);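 note: 0% = growth of vehicle-only control cultures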; settings: S. cerevisiae sgs1 mutant, stronger effect = higher value
# Procedure, shortened: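 Read-out: yeast growth inhibition relative to vehicle controls, following compound exposure of a strain with a defined DNA repair/cell cycle alteration.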
# [12] = NCI Yeast Anticancer Drug Screen. Data for the rad18 strain (AID 177); settings: S. cerevisiae rad18 mutant growth inhibition, stronger effect = higher value
# Procedure, shortened: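 Readout: growth inhibition vs vehicle controls. Cells: genetically altered yeast strain, DNA repair defect.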
# [13] = NCI Yeast Anticancer Drug Screen. Data for the mlh1 rad18 strain (AID 175); settings: S. cerevisiae mlh1 rad18 strain growth inhibition, stronger effect = higher value
# Procedure, shortened: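 Yeast w/ defined DNA-repair lesions; compound exposure; growth vs vehicle controls → % inhibition.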
# [14] = at 5.0 µM (retest, dose inferred, filed as 0.5)
# [15] = at 50.0 µM (retest, dose inferred, filed as 5.0)
structure (smiles),measurement,setting,value
[O-]c1c2cc(-[n+]3c(-c4ccccc4)cc(-c4ccccc4)cc3-c3ccccc3)cc1COCCOCCOCCOCCOC2,growth inhibition,[1]; at 1.2 µM,3% (inactive)
same,growth inhibition,[1]; at 3.7 µM,-6% (inactive)
same,growth inhibition,[1]; at 11.0 µM,-6% (inactive)
same,growth inhibition,[1]; at 33.0 µM,-7% (inactive)
same,growth inhibition,[1]; at 100.0 µM,35% (inactive)
same,growth inhibition,[2]; at 1.2 µM,-7% (inactive)
same,growth inhibition,[2]; at 3.7 µM,-2% (inactive)
same,growth inhibition,[2]; at 11.0 µM,-13% (inactive)
same,growth inhibition,[2]; at 33.0 µM,10% (inactive)
same,growth inhibition,[2]; at 100.0 µM,82% (active)
same,growth inhibition,[3]; at 1.2 µM,1% (inactive)
same,growth inhibition,[3]; at 3.7 µM,-2% (inactive)
same,growth inhibition,[3]; [14],-5% (inactive)
same,growth inhibition,[3]; at 11.0 µM,0% (inactive)
same,growth inhibition,[3]; at 33.0 µM,17% (inactive)
same,growth inhibition,[3]; [15],35% (inactive)
same,growth inhibition,[3]; at 50.0 µM,59.1% (inactive)
same,growth inhibition,[3]; at 100.0 µM,80% (active)
same,growth inhibition,[4]; at 1.2 µM,-5% (inactive)
same,growth inhibition,[4]; at 3.7 µM,-4% (inactive)
same,growth inhibition,[4]; [14],-7% (inactive)
same,growth inhibition,[4]; at 11.0 µM,-2% (inactive)
same,growth inhibition,[4]; at 33.0 µM,4% (inactive)
same,growth inhibition,[4]; [15],31% (inactive)
same,growth inhibition,[4]; at 50.0 µM,33% (inactive)
same,growth inhibition,[4]; at 100.0 µM,77% (active)
same,growth inhibition,[5]; [14],-11% (inactive)
same,growth inhibition,[5]; [15],20% (inactive)
same,growth inhibition,[5]; at 50.0 µM,31.6% (inactive)
same,growth inhibition,[6]; at 1.2 µM,-6% (inactive)
same,growth inhibition,[6]; at 3.7 µM,1% (inactive)
same,growth inhibition,[6]; at 11.0 µM,-3% (inactive)
same,growth inhibition,[6]; at 33.0 µM,-6% (inactive)
same,growth inhibition,[6]; at 100.0 µM,77% (active)
same,growth inhibition,[7]; [14],-31% (inactive)
same,growth inhibition,[7]; [15],12% (inactive)
same,growth inhibition,[7]; at 50.0 µM,17.1% (inactive)
same,growth inhibition,[8]; at 1.2 µM,-4% (inactive)
same,growth inhibition,[8]; at 3.7 µM,-6% (inactive)
same,growth inhibition,[8]; [14],-19% (inactive)
same,growth inhibition,[8]; at 11.0 µM,-4% (inactive)
same,growth inhibition,[8]; at 33.0 µM,-8% (inactive)
same,growth inhibition,[8]; [15],10% (inactive)
same,growth inhibition,[8]; at 50.0 µM,21.7% (inactive)
same,growth inhibition,[8]; at 100.0 µM,30% (inactive)
same,growth inhibition,[9]; at 1.2 µM,-2% (inactive)
same,growth inhibition,[9]; at 3.7 µM,-3% (inactive)
same,growth inhibition,[9]; at 11.0 µM,-2% (inactive)
same,growth inhibition,[9]; at 33.0 µM,18% (inactive)
same,growth inhibition,[9]; at 100.0 µM,82% (active)
same,growth inhibition,[10]; at 1.2 µM,-1% (inactive)
same,growth inhibition,[10]; at 3.7 µM,-1% (inactive)
same,growth inhibition,[10]; at 11.0 µM,-2% (inactive)
same,growth inhibition,[10]; at 33.0 µM,12% (inactive)
same,growth inhibition,[10]; at 100.0 µM,87% (active)
same,growth inhibition,[11]; at 1.2 µM,-4% (inactive)
same,growth inhibition,[11]; at 3.7 µM,-2% (inactive)
same,growth inhibition,[11]; at 11.0 µM,-1% (inactive)
same,growth inhibition,[11]; at 33.0 µM,18% (inactive)
same,growth inhibition,[11]; at 100.0 µM,71% (active)
same,growth inhibition,[12]; at 1.2 µM,-1% (inactive)
same,growth inhibition,[12]; at 3.7 µM,-3% (inactive)
same,growth inhibition,[12]; at 11.0 µM,-3% (inactive)
same,growth inhibition,[12]; at 33.0 µM,6% (inactive)
same,growth inhibition,[12]; at 100.0 µM,74% (active)
CCCCCCCCCCCC[N+](C)(C)C,growth inhibition,[3]; [14],-9% (inactive) and -3% (inactive) and 12% (inactive)
same,growth inhibition,[3]; [15],98% (active) and 96% (active) and 99% (active)
same,growth inhibition,[3]; at 50.0 µM,49.9% (inactive) and 80.2% (active) and 39.5% (inactive)
same,growth inhibition,[4]; [14],-3% (inactive) and 0% (inactive) and 22% (inactive)
same,growth inhibition,[4]; [15],99% (active) and 98% (active) and 100% (active)
same,growth inhibition,[4]; at 50.0 µM,53.3% (inactive) and 89.5% (active) and 92.2% (active)
same,growth inhibition,[5]; [14],-8% (inactive) and -3% (inactive) and 49% (inactive)
same,growth inhibition,[5]; [15],98% (active) and 97% (active) and 99% (active)
same,growth inhibition,[5]; at 50.0 µM,49% (inactive) and 92.5% (active) and 48.6% (inactive)
same,growth inhibition,[7]; [14],3% (inactive) and -1% (inactive) and 2% (inactive)
same,growth inhibition,[7]; [15],97% (active) and 96% (active) and 99% (active)
same,growth inhibition,[7]; at 50.0 µM,71.8% (active) and -21.6% (inactive) and 66.2% (inactive)
same,growth inhibition,[13]; [14],-4% (inactive) and -5% (inactive) and 4% (inactive)
same,growth inhibition,[13]; [15],96% (active) and 95% (active) and 99% (active)
same,growth inhibition,[13]; at 50.0 µM,83.3% (active) and 91% (active) and 80.5% (active)

# — PubChem BioAssay (NCI)
